# Source: the supplement of paper PMC11219838
# Unmarked numbers belong to inactive results.
# Tested on: Caenorhabditis elegans dauer (daf-2(e1370))
# Experiment: proportion of mobile C. elegans dauer larvae relative to DMSO control (fraction of DMSO control); higher = more viable, less nematicidal, active = 0.63 or less; extreme values may be limits of the assay
# Details: 60 µM; 5 days; temperature: 20 °C
# Protocol: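 DODA library (846 commercial 1,3,4- and 1,2,4-oxadiazole compounds plus commercial nematicide controls) screened at a single dose of 60 µM (0.6% DMSO) in 96-well plates, two biological replicates. Read-outs: C. elegans N2 L1 survival/reproduction score at day 6, 20 °C (0: 0-10 worms, 1: 11-20, 2: 21-50, 3: >50, 4: overgrown/starved). C. elegans daf-2 dauer, D. dipsaci and M. hapla J2 mobility at day 5, 20 °C, and P. penetrans mobility at day 5, 20 °C, each relative to DMSO controls. M. hapla egg hatching at day 12, 25 °C, relative to the mean of 8 DMSO wells on the same plate.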
row,Compound,proportion of mobile C. elegans dauer larvae
1,COc1cccc(-c2noc(COc3ccc(Cl)cc3)n2)c1,1
2,Cc1ccc(-c2noc(COc3ccc(Cl)cc3)n2)cc1,1
3,CCOc1ccc(-c2nc(-c3ccc(Cl)cc3)no2)cc1,1
4,CCOc1ccccc1-c1nnc(SCc2ccccc2)o1,1
5,Cc1ccc(OCc2nc(-c3ccccc3)no2)cc1C,1
6,Cc1ccc(-c2noc(-c3ccc(C)cc3Cl)n2)cc1,1
7,Cc1ccccc1CSc1nnc(-c2ccncc2)o1,1
8,CCOc1ccccc1-c1nc(-c2ccc(NC(=O)CCc3ccc(OC)cc3)cc2)no1,1
9,COc1ccc(C(=O)Nc2ccc(-c3nnc(SCc4ccccc4)o3)cc2)cc1,1
10,Cc1cc(OCc2nc(-c3ccccn3)no2)c(C)cc1Br,1
11,CCOc1ccc(-c2nc(-c3ccccc3C)no2)cc1,1
12,COc1ccc(-c2noc(COc3ccc(F)cc3)n2)cc1,1
13,Cc1ccc(C)c(-c2nc(-c3ccncc3)no2)c1,0.385 (active)
14,Brc1ccc(-c2nc(-c3cccnc3)no2)cc1,0.552 (active)
15,COc1ccccc1NC(=O)CSc1nnc(-c2cccc3ccccc23)o1,1
16,Cc1cccc(-c2noc(COc3ccc(C)cc3C)n2)c1,1
17,Cc1ccccc1-c1nc(-c2cccc(NC(=O)c3cccs3)c2)no1,1
18,CNC(=O)c1ccccc1-c1nc(-c2ccc(F)cc2)no1,1
19,COc1ccc(OC(C)c2nc(-c3ccccn3)no2)cc1 (stereo not given),1
20,COc1ccccc1-c1nnc(SCC(=O)Nc2ccccc2Cl)o1,1

row,Compound,proportion of mobile C. elegans dauer larvae
1,Cc1ccccc1OCc1nc(-c2ccccc2)no1,1
2,Cc1ccc(NC(=O)CSc2nnc(-c3ccccc3)o2)cc1F,1
3,Clc1ccc(-c2nc(-c3ccncc3)no2)cc1Cl,1
4,CC(=O)Nc1ccc(-c2nc(-c3ccccc3)no2)cc1,1
5,COc1ccc(-c2noc(COc3ccccc3C)n2)cc1,1
6,Brc1cccc(-c2nc(-c3ccccc3)no2)c1,1
7,COc1nc(C)ccc1-c1noc(-c2ccccc2Br)n1,1
8,CCOc1ccccc1-c1nnc(SCC(=O)Nc2ccccc2)o1,1
9,Cc1ccc(C)c(OCc2nc(-c3ccccc3Cl)no2)c1,1
10,CCCOc1ccc(-c2ccc(-c3nc(-c4cccnc4)no3)cc2)cc1,1
11,Clc1ccc(SCc2nc(-c3ccccc3)no2)cc1,0.59 (active)
12,N#Cc1ccccc1CSc1nnc(-c2ccccc2)o1,1
13,Fc1ccc(OCc2nc(-c3ccc(Br)cc3)no2)cc1,1
14,O=C(CSc1nnc(-c2ccccc2)o1)Nc1ccc(Br)cc1F,1
15,Cc1ccccc1OCc1nc(-c2ccc(F)cc2)no1,1
16,Cc1ccc(OC(C)c2nc(-c3cccnc3)no2)cc1 (stereo not given),1
17,COc1cccc(-c2noc(-c3ccccc3C)n2)c1,1
18,CC(C)Oc1cccc(-c2nc(-c3ccccn3)no2)c1,0.667
19,c1csc(-c2nnc(-c3cccs3)o2)c1,0.786
20,Cc1cc(C)nc(SCc2nc(-c3ccccc3)no2)n1,1
